Screens from PubChem.
KCNQ2 pot: potentiators of rat KCNQ2 potassium channel. Potassium voltage-gated channel subfamily KQT member 2 (Rattus norvegicus), O88943. CHO-K1 KCNQ2, FluxOR thallium flux fluorescence; hits give high values. B-score at 10 µM. hit rate 0.54% among 310,000. AID 2239, 2010;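 active = fluorescence ratio B-score at least 3 SD of library B-scores, with initial fluorescence B-score within 3 of them, cut at about 5.3 in these data; same plate scores as AID 2156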;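 also: B-score of peak minus minimum over baseline fluorescence ratio after K+ and Tl+ stimulus; positive B-score means potentiation of KCNQ2 with more thallium influx and brighter signal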
Target sequence (O88943 whole entry, looked up): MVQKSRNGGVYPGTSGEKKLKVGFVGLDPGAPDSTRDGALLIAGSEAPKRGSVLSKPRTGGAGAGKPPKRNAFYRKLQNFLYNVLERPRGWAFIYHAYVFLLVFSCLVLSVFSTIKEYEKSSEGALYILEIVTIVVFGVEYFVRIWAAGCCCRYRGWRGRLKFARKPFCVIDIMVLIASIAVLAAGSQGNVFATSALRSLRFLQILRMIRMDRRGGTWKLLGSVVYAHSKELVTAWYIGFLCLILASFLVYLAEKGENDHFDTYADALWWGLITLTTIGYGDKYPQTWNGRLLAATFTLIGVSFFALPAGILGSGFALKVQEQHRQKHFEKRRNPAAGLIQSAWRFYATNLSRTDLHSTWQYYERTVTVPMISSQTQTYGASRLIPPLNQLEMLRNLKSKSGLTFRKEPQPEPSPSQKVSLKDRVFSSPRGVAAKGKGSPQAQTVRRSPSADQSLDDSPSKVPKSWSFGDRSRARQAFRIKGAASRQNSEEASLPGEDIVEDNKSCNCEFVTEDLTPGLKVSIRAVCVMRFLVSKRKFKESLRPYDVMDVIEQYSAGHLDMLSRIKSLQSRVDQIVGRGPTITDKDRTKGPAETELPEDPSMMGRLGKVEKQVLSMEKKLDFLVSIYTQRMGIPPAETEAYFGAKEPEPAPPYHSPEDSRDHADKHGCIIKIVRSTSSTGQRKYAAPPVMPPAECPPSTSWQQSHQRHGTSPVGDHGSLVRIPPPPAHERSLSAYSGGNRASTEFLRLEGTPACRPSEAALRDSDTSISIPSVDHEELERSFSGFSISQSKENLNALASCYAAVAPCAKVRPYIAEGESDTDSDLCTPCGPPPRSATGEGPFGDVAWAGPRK
KCNQ2 block: rat KCNQ2 potassium channel inhibitors, primary screen, cell-based, CHO-K1, FluxOR thallium flux, B-score | Potassium voltage-gated channel subfamily KQT member 2 (Rattus norvegicus), O88943 | AID 2156, 2009 | 20 min; hits give low values | hit rate 1.1% among 310,000 | B-score at 10 µM;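 active = fluorescence ratio B-score at most minus 3 library SDs, with starting brightness B-score within 2 library SDs, cut at about -5.5 in these data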
Active calls of the source: *; i = inactive; x = no result given. This is a sample that favours compounds with a hit; in the whole collection about 1.6% have one here.

SMILES	KCNQ2 pot	KCNQ2 block
O=C(CN1CCN(Cc2ccccc2)CC1)N1CCCc2ccccc21	0.64	i
O=C(Nc1ccc(O)c2c(=O)cc(-c3ccccc3Cl)oc12)c1ccc(F)cc1	1.5	i
Cc1cc(C(C)(C)C)oc1C(=O)N(CC(=O)NC1CCCC1)Cc1ccccc1Cl	-6.2	-6.2*
C=CCn1c(C)cc(C(=O)COC(=O)[C@@H](NC(=O)c2ccccc2Cl)C(C)C)c1C	-7.5	-7.5*
O=S1CCCSC1c1cccnc1 (configuration not stated)	0.93	i
O=C(NNS(=O)(=O)c1ccccc1)c1sccc1-n1cccc1	0.1	i
COC(=O)c1cc(OC)c(OC)cc1NC(=O)c1ccc(OC)cc1	x	i
Cc1cc(Br)ccc1NC(=O)CN(C)C(=O)c1cc([N+](=O)[O-])ccc1N1CCOCC1	-6.5	-6.5*
C=CCN(CC=C)C(=S)NC(=O)c1ccc([N+](=O)[O-])cc1	7.2*	i
COc1cccc(-c2nc(NCC3CCCO3)c3ccccc3n2)c1O (configuration not stated)	x	i
S=c1[nH]cnc2scc(-c3ccccc3)c12	11*	i
O=S(=O)(NCCCN1CCOCC1)c1ccc(Cl)cc1	8*	i
COc1ccc(OC)c(C(=O)NC2CCSc3ccccc32)c1 (configuration not stated)	x	i
O=C(CCc1ccccc1)c1c(O)cc(O)cc1O	-8.2	-8.2*
COc1ccc(C(=O)N/N=C(/C)c2cccc(NC(=O)C(F)(F)F)c2)cc1	0.04	i
O=C(NC(Cc1c[nH]c2ccccc12)C(=O)N/N=C/c1cccc2ccccc12)c1cccs1 (configuration not stated)	-8.1	-8.1*
CCCC(=O)N(C1CC(C)C(C#N)(C#N)C1(C#N)C#N)N(C)C (configuration not stated)	11*	i
O=[N+]([O-])c1c(C(Cl)Cl)nn(-c2ccccc2)c1N1CCOCC1	0.28	i
CC(C)COc1ccc(C(=O)Nc2scc(-c3ccc(Cl)cc3Cl)c2C(N)=O)cc1	-7.1	-7.1*
CCOC(=O)/C(C(=O)Nc1ccc(Br)cc1)=C1/NC(C)(C)Cc2ccccc21	x	i
CSc1ccc(Cl)c(C(=O)Nc2ccc(Cl)cn2)c1	x	i
O=C(N/N=C/c1cccnc1)c1cc(Br)ccc1O	x	i
O=C(O)C(Cc1c[nH]c2ccccc12)NS(=O)(=O)c1ccc(Br)cc1 (configuration not stated)	1.2	i
CC(Oc1ccc(Cl)cc1)c1ccnn1S(=O)(=O)c1ccc(Cl)cc1 (configuration not stated)	x	i
Cc1cc(-n2cnc(-c3cn[nH]c3C)n2)no1	x	i
SMILES	KCNQ2 pot	KCNQ2 block
COc1cccc(C(=O)N2CCn3c2nc2ccccc23)c1	-8.7	-8.7*
O=C(Cc1ccccc1Cl)NCc1cccnc1	0.67	i
CCCSC1=C(C#N)C(c2cccs2)C(C(=O)Nc2ccccc2)=C(C)N1 (configuration not stated)	-8.8	-8.8*
Cn1cnnc1SC1c2cccc3cccc(c23)C1NS(=O)(=O)c1ccccc1 (configuration not stated)	x	i
CS(=O)(=O)c1ccc(C(=O)NC(Cc2ccccc2)c2ccccc2)cc1 (configuration not stated)	x	i
C/C(CCC(C)C)=N\Nc1cc(C)c2ccccc2n1	-8.3	-8.3*
COc1ccc2c(c1)CCCN2C(N)=O	x	i
Cc1cc(OCC(=O)NCC(c2cccs2)N2CCOCC2)ccc1C(C)C (configuration not stated)	x	i
CN(C)c1ccc(/C=N/N(CCC(=O)NC(C)(C)C)C2=NS(=O)(=O)c3ccccc32)cc1	x	i
O=C(NCCCCc1ccccc1)c1ccccc1	x	i
COc1ccc(C(=O)N2CCC(C(=O)Nc3ccc4c(c3)OCCO4)CC2)cc1	4.9	i
NS(=O)(=O)c1ccc(NCc2cc(Cl)ccc2OCc2ccc(F)cc2)cc1	7.7*	i
C/C(=C\C(=O)c1ccccc1)Nc1ccc(Cl)c(Br)c1	0.64	i
CCOC(=O)C1=C(c2ccccc2)NC(=O)NC1c1cc(Cl)c(O)c(OC)c1 (configuration not stated)	x	i
Cc1cc(C)n2nc(SCC(=O)Nc3ccc(F)cc3)nc2n1	1.2	i
CCCCCC(=O)N1CC2(CC(c3cccc(NC(=O)COc4ccc(Cl)cc4)c3)=NO2)C[C@@H]1C(N)=O (some centres not stated)	x	i
Cc1ccccc1-n1c(=O)c2c(n3cnnc13)-c1ccccc1CC21CCCCC1	x	i
COc1ccc(C2CC(c3ccccc3)n3nc(NC(=O)c4cccs4)nc3N2)cc1 (configuration not stated)	-5.6	-5.6*
O=c1c2ccccc2nc(SCc2cccc(F)c2)n1Cc1ccco1	-6.2	-6.2*
CCOC(=O)C1(Cc2ccccc2)CCCN(Cc2cccc(C(C)=O)c2)C1 (configuration not stated)	-6	-6*
O=C(CSCc1ccc(Br)cc1)NCCc1ccccc1	-5.5	-5.5*
CCN(CC)C(=O)CSc1nc(-c2ccc(C)cc2)nc2c1COC(C)(C)C2	-7.4	-7.4*
CCc1nc(SCC(=O)N2CCN(c3ccccc3)CC2)c2oc3ccccc3c2n1	x	i
Cc1ccc(C23CC4CC(CC(C(N)=O)(C4)C2)C3)cc1	2	i
COc1ccc(NC(=O)CSc2nccn2Cc2ccc(F)cc2)cc1	2.1	i
SMILES	KCNQ2 pot	KCNQ2 block
CC(C)Cn1nc(NC(=O)c2ccco2)c2cc3ccccc3nc21	x	i
O=C(/C=C\Nc1ccccc1Br)c1ccc2c(c1)OCO2	1.5	i
O=C(O)[C@@H]1CCCC[C@@H]1C(=O)N1CCc2ccccc2C1CN1C(=O)c2ccccc2C1=O (some centres not stated)	x	i
Cc1cnn(-c2cc(N/N=C/c3cccc(F)c3)ncn2)c1	0.22	i
COc1ccc(NC(=O)/C(=C\c2ccc(OS(=O)(=O)c3ccc(C)cc3)cc2)NC(=O)c2ccccc2)cc1	x	i
COC(=O)c1c(NC(=O)Cn2cc([N+](=O)[O-])cn2)sc2c1CCC2	0.44	i
CNc1nnc(-c2cc3cc(Cl)ccc3oc2=O)s1	0.55	i
O=S(=O)(Nc1ccon1)c1cc(Cl)ccc1Cl	2.1	i
O=C(c1ccc2c(c1)CCN2S(=O)(=O)c1ccccc1)N1CCN(c2ccc(F)cc2)CC1	0.11	i
c1ccc(SCCc2ccncc2)cc1	x	i
O=C(Nc1cccnc1Oc1ccc(Cl)cc1)c1cccc2ccccc12	-6	-6*
COc1ccc(/C=N/N=C/c2ccc(OC)c(OC)c2)cc1OC	0.43	i
C=CC[C@H]1CC(C)=C[C@H](CC=C)N1C(=O)c1cc(COc2ccccc2SC)on1	-5.6	-5.6*
